# Hits are enriched below; roughly 2% of the tested compounds scored in any of these assays.
# PREPL inhibitor: PREPL enzyme inhibitors, primary screen, biochemical, fluorescence polarization; recombinant PREPL, fluorescence polarization activity-based probe; Prolyl endopeptidase-like (Homo sapiens), Q4J6C6; 0.68% of 320,000 active; inhibition, % at 5.96 µM;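 note: 0% = enzyme with DMSO and 100% = wells lacking enzyme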
# GSTO1 counter: inhibitors of recombinant GSTO1, primary screen, counter-screen for RBBP9 inhibitor project, biochemical, fluorescence polarization; 1.1% of 300,000 active; AID 1974, 2009; activity-based probe fluorescence polarization; Glutathione S-transferase omega-1 (Homo sapiens), P78417; inhibition, % at 5.96 µM;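 active = inhibition above the campaign mean inhibition plus 3 SD, cut at about 35% in these data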;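 note: 0% = GSTO1-1 with DMSO and 100% = wells lacking GSTO1-1 enzyme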
# LYPLA1 inh: LYPLA1 inhibitors, primary screen, counter-screen for PME1 inhibitor project, biochemical, fluorescence polarization, FP-Rh probe ABPP | inhibition, % at 5.9 µM | Acyl-protein thioesterase 1 (Homo sapiens), O75608 | 0.16% of 320,000 active | recombinant LYPLA1;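 active = inhibition above the mean of all tested compounds plus 3 SD, set per campaign, cut at about 14% in these data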;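 note: inhibitors block serine hydrolase probe labeling of LYPLA1 so polarization falls; 0% = enzyme with DMSO and 100% = wells lacking LYPLA1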
# Target sequence (O75608 whole entry, looked up): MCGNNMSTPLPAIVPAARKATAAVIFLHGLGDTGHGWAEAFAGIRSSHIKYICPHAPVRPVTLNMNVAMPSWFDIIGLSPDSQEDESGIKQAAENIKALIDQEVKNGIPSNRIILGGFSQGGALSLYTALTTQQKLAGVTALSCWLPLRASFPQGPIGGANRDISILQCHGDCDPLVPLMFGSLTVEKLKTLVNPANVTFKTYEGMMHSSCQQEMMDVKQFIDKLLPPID
# PME-1 inh: PME-1 inhibitors via competitive probe labeling, primary screen, biochemical, fluorescence polarization, FP-Rh probe, HTS. recombinant PME-1. 0.53% of 320,000 active. inhibition, % at 5.9 µM;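 active = inhibition above the campaign mean of all compounds plus 3 SD, cut at about 26% in these data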;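 note: competitive labeling of PME-1 active site by serine hydrolase directed probe; 0% = PME-1 with DMSO and 100% = wells lacking PME-1 enzyme; inhibitors block probe labeling so polarization falls and inhibition rises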
# Target sequence (Q9Y570 whole entry, looked up): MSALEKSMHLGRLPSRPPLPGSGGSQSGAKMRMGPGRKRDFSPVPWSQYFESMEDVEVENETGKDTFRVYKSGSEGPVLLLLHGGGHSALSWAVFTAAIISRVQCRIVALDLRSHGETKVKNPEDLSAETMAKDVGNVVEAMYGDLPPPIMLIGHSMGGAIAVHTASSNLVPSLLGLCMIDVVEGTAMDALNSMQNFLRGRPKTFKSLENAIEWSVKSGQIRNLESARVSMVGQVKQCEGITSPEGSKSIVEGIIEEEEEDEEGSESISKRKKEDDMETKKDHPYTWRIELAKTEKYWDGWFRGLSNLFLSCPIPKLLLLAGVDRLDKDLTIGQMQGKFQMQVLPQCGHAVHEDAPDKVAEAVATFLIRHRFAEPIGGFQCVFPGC
# LYPLA2 inh: LYPLA2 inhibitors, primary screen, counter-screen for PME1 inhibitor project, biochemical, fluorescence polarization, FP-Rh probe ABPP; inhibition, % at 5.9 µM; 0.38% of 320,000 active; recombinant LYPLA2; Acyl-protein thioesterase 2 (Homo sapiens), O95372; AID 2177, 2009;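 active = inhibition above the screen-wide mean plus 3 SD, limit set per campaign, cut at about 26% in these data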;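 note: 0% = LYPLA2 with DMSO and 100% = wells lacking LYPLA2 enzyme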
# Fam108B counter: mouse Fam108B serine hydrolase inhibitors, primary screen, counter-screen for RBBP9 inhibitor project, biochemical, fluorescence polarization | recombinant Fam108B, FP-Rh probe fluorescence polarization | inhibition, % at 9.51 µM | 0.33% of 300,000 active | AID 1947, 2009;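 active = inhibition above the screen mean inhibition plus 3 SD, computed separately per campaign, cut at about 18% in these data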;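 note: inhibitors lower polarization as less probe binds the enzyme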
# LYPLA1 confirm: LYPLA1 inhibitors, retest, confirmation, counter-screen for PME1 inhibitor project, biochemical, fluorescence polarization, FP-Rh probe ABPP. 69% of 480 active. recombinant LYPLA1. inhibition, % at 5.9 µM. shares compounds with LYPLA1 inh;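 active = mean inhibition across replicates above the hit cutoff set in the primary screen, cut at about 15% in these data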;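 note: loss of FP-Rh probe labeling of LYPLA1 seen as lower polarization; 0% = LYPLA1 with DMSO and 100% = wells lacking LYPLA1 enzyme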
# LYPLA2 confirm: LYPLA2 inhibitors, retest, confirmation, counter-screen for PME1 inhibitor project, biochemical, fluorescence polarization, FP-Rh probe ABPP | shares compounds with LYPLA2 inh | recombinant LYPLA2 | inhibition, % at 5.9 µM | 72% of 1,100 active | AID 2232, 2010;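 active = mean inhibition across replicates above the hit cutoff set in the primary screen, cut at about 26% in these data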;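 note: blocked labeling of the enzyme by serine hydrolase FP-Rh probe lowers polarization; 0% = enzyme with DMSO and 100% = wells lacking LYPLA2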
# LYPLA2 ABPP: LYPLA2 inhibitors in proteome, late-stage follow-up, gel-based competitive ABPP, fluorescence, assay provider; shares compounds with LYPLA2 inh; rhLYPLA2 in mouse brain proteome, gel ABPP FP-Rh; inhibition, % at 20 µM; 30% of 150 active; AID 652029, 2013;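 active = inhibition of LYPLA2 enzyme probe labeling above about 50%, limit read from the data; inactive = inhibition below that limit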;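 note: loss of FP-Rh probe labeling of the LYPLA2 gel band measured as band density; 0% = DMSO only control band and 100% = blank gel background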
# PREPL inh cf: human PREPL enzyme inhibitors, confirmation, biochemical, fluorescence polarization; shares compounds with PREPL inhibitor; recombinant PREPL, fluorescence polarization activity probe; inhibition, % at 5.96 µM; 67% of 2,000 active;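 note: 0% = protein with DMSO and 100% = wells lacking protein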
# * = called active by the depositor; . = no result given. Cut-off read from the data, not from the text of the source, unless noted: active = inhibition above about 43%; inactive = the rest.
SMILES,PREPL inhibitor,GSTO1 counter,LYPLA1 inh,PME-1 inh,LYPLA2 inh,Fam108B counter,LYPLA2 confirm,others
O=C1N(Cc2cccnc2)C[C@@H]2C[C@@H](c3cccc(Oc4ccccc4)c3)N3CCC[C@@]123,33,-7,5,5,27*,-3,18,
COC(=O)c1ccccc1-c1c2ccc(=N)cc-2oc2cc(N)ccc12,151*,.,170*,150*,191*,.,155*,LYPLA1 confirm=130*;PREPL inh cf=151*
CCCC(=O)Nc1ccc(NC(=S)NC(=O)c2ccccc2[N+](=O)[O-])cc1,7,-1,2,2,30*,3,31*,
O=C(CSCc1ccccc1Br)Nc1ccccc1,-3,-6,16*,3,37*,-3,47*,LYPLA1 confirm=32*
COc1cccc(C(=O)CSc2nnc(-c3cc(OC)c(OC)c(OC)c3)o2)c1,-4,11,-2,-7,3,-4,.,
COc1ccc(F)cc1S(=O)(=O)NCC1CCCO1 (centres undefined),6,7,3,-3,17,-3,.,
COc1ccccc1CNC(=O)COC(=O)COc1ccccc1Cc1ccccc1,-8,2,2,6,0,-1,.,
COc1ccc(-c2csc(-n3ncc(-c4ccccn4)c3N)n2)cc1,0,10,-3,1,-3,-4,.,
Cc1onc(-c2c(Cl)cccc2Cl)c1C(=O)Nc1ccc(N2CCOCC2)cc1,17,0,-2,-3,-6,1,.,
COc1ccc(S(=O)(=O)Nc2ccc(Cc3ccncc3)cc2)cc1OC,7,25,20*,15,1,4,.,LYPLA1 confirm=28*
CCOC(=O)N1CCN(Cc2ccc(OCC(O)CN3CCCCC3)cc2)CC1 (centres undefined),-2,0,-1,4,-3,1,.,
CCOC(=O)C1CCCCN1S(=O)(=O)c1ccc2c(c1)CC(C)N2C(=O)C1CCC1 (centres undefined),9,8,15*,3,12,5,.,LYPLA1 confirm=9
C(=N\n1cnnc1)/c1ccc(OCc2cccc3ccccc23)cc1,50*,-2,16*,-6,52*,-4,39*,LYPLA1 confirm=20*;PREPL inh cf=43
COc1ccc(C(=O)NCCOc2ccccc2Cl)c(OC)c1OC,-7,2,-4,-2,1,4,.,
COC(=O)C1CCN(c2c([N+](=O)[O-])cc(C(F)(F)F)cc2[N+](=O)[O-])CC1,-6,1,32*,6,12,2,.,LYPLA1 confirm=33*
O=C1Cc2ccccc2C(c2ccc(Br)cc2)N1 (centres undefined),-1,8,22*,-1,30*,-2,27*,LYPLA1 confirm=29*
CCN1/C(=C/C=C/c2oc3ccc(-c4ccccc4)cc3[n+]2CC)Oc2ccc(-c3ccccc3)cc21,67*,-68,58*,72*,64*,-11,-176,LYPLA1 confirm=-47;PREPL inh cf=-12
O=C(NCc1ccco1)c1cc(-c2ccncc2)nc2ccccc12,2,0,2,0,2,4,.,
CCOc1cc(-c2cc(-c3ccccc3)nc(N)c2C#N)ccc1O,12,-9,-7,6,-4,-10,.,
O=C(CCN1CCN(c2ccc([N+](=O)[O-])cc2)CC1)c1ccc(Cl)cc1,7,-12,37*,-1,73*,0,79*,LYPLA1 confirm=47*
COc1ccccc1/C=C/C=N/N1CCN(Cc2ccc(Cl)cc2)CC1,28,2,19*,1,21,0,.,LYPLA1 confirm=26*
Cc1c(OC(C)C(=O)NCc2ccncc2)ccc2c3c(c(=O)oc12)CCCC3 (centres undefined),25,-13,1,-1,1,1,.,
O=C(Nc1ccc(Br)cc1)N1CCCCC1,2,23,4,3,12,3,.,
Cc1ccc2nc(NCc3ccccc3)c(C=NCc3cccnc3)c(=O)n2c1,11,-11,1,-1,12,0,.,
C[C@H]1CN([C@@H](C)CO)C(=O)Cc2cc(NC(=O)C3CC3)ccc2O[C@H]1CN(C)Cc1ccc(Oc2ccccc2)cc1,-6,.,.,.,.,.,.,
SMILES,PREPL inhibitor,GSTO1 counter,LYPLA1 inh,PME-1 inh,LYPLA2 inh,Fam108B counter,LYPLA2 confirm,others
Cn1cnnc1Sc1ccc(/C=C(\CCC(=O)O)c2nc3ccccc3s2)cc1[N+](=O)[O-],3,3,5,-1,2,1,.,
CCN(CC)c1ccc(/C=C(\C#N)C(N)=S)cc1,-1,-9,1,2,-2,-2,.,
CC(C)c1ccc(NC(=O)NCc2ccccn2)cc1,4,2,4,5,28*,0,-2,
CCN1CCN(S(=O)(=O)c2ccc(OC)c(NC(=O)c3ccccc3F)c2)CC1,-3,4,1,8,-4,-3,.,
CCOc1ccc(C(=O)C2CCN(C(=O)c3ccc([N+](=O)[O-])cc3)CC2)cc1,9,2,3,4,33*,0,31*,
O=C(NCc1ccccc1CN1CCCC1)c1cc2cc(Cl)ccc2o1,24,.,-3,-3,4,.,.,
